Screening results deposited in PubChem BioAssay by several laboratories.
Most compounds without a hit are left out; they make up all but 32% or so of the library.
PostGolgi yeast – phenotypic screen on post-Golgi transport, primary screen | post-Golgi transport phenotypic cell assay | 98,000 compounds, 0.9% hits | AID 739, 2007 | inhibition, % at 10 µM;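 also: yeast cells grown in 1536-well plates; yeast grown about 18 h at 30C before absorbance read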
CYP2C9 inh – blockers of cytochrome P450 2C9 activity – biochemical, luminescence, ADME assay, primary screen; P11712; 96,000 compounds, 20% hits; inhibition, % at 5 µM; CYP2C9 Supersomes, luciferin-H conversion;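 active = blocking of liver enzyme CYP2C9 beyond about 50% at 5 µM, limit read from the data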
CYP2C9 activ – human CYP2C9 activators, primary screen, biochemical, luminescence; Cytochrome P450 2C9 (Homo sapiens), P11712; recombinant CYP2C9, luciferin-H conversion; active compounds read high; factor 1 = untreated enzyme, 0 = blocked; activation factor at 5 µM; 96,000 compounds, 1.4% hits; AID 1024, 2008;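 active = activation factor of 2 or more for CYP2C9 at a 5 µM dose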;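 also: 0 = sulfaphenazole-blocked wells and 1 = vehicle-only wells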
CYP2C19 activ – human CYP2C19 activators, primary screen, biochemical, luminescence. Cytochrome P450 2C19 (Homo sapiens), P33261. recombinant CYP2C19, luciferin-H EGE luminescence; active compounds read high; 0 = fully inhibited enzyme, 1 = untreated enzyme. activation factor at 5 µM. 96,000 tested, under 10 active. AID 1025, 2008;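 active = activation factor of at least 2 at 5 µM in the primary screen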;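 also: 0 = wells with 2.5 mM tranylcypromine and 1 = vehicle-only wells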
Target sequence (P33261 whole entry, looked up): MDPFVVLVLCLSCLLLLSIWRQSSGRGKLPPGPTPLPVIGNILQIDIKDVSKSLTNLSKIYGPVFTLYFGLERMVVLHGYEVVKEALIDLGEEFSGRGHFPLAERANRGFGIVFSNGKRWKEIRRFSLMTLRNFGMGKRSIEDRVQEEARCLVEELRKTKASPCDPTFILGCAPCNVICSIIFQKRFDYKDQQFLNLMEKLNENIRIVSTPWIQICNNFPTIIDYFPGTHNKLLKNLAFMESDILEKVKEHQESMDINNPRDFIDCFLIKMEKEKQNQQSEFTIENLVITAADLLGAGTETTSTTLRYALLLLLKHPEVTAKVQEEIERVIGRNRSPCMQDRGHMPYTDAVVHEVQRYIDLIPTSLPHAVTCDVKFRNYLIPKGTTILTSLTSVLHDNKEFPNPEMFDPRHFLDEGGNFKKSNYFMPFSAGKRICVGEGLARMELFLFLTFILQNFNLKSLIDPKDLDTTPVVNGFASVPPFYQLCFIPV
PostGolgi ctrl – growth inhibition of yeast control strain, primary screen, counter-screen for post-Golgi transport modulator project. 98,000 compounds, 5% hits. efflux-deficient yeast background strain, growth absorbance A615, 16 h. inhibition, % at 10 µM
CYP2C19 inhib – blockers of cytochrome P450 2C19 activity – biochemical, luminescence, ADME assay, primary screen | CYP2C19 Supersomes, luciferin-H EGE luminescence, 30 min | inhibition, % at 5 µM | 96,000 compounds, 21% hits;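 active = CYP2C19 inhibition above a set limit at 5 µM in the primary screen, cut at about 50% in these data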;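 also: plate controls were negative control wells for no effect and 2.5 mM tranylcypromine positive control for full effect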
An asterisk follows results filed as active; . = not tested or not shown. Rule as the data show it, unless noted: active = inhibition above about 30%; inactive = the rest.

SMILES | PostGolgi yeast | CYP2C9 inh | CYP2C9 activ | CYP2C19 activ | PostGolgi ctrl | CYP2C19 inhib
CC(C)=C1C2CCC1C1C(=O)N(NC(=O)COc3ccc(C(C)(C)C)cc3)C(=O)C21 (centres undefined) | -8 | 31 | 0.7 | 0.9 | 25 | 12
CN1CCN(c2ccccc2NC(=O)COc2ccccc2)CC1 | 2 | -3 | 1 | 1 | 23 | -3
COc1ccc(-c2nnc(SCC(=O)Nc3cc(C)on3)n2C)cc1OC | 0 | -1 | 1 | 1 | -2 | 5
COc1ccc2c(c1)C(C)=CC(C)(C)N2C(=O)CSc1nnc(-c2ccc(C)cc2)o1 | 52* | 65* | 0.3 | 0.3 | 21 | 66*
CCc1ccc2oc(-c3cc(N)ccc3Cl)nc2c1 | 1 | 26 | 0.7 | 0.5 | 35* | 53*
CCCOc1ccc(/C(O)=C2/C(=O)C(=O)N(CCCn3ccnc3)C2c2ccco2)cc1 (centres undefined) | -1 | 16 | 0.8 | 0.8 | 29 | 24
Cc1ccc2cc(C)c(N3CCN(c4ccccn4)CC3)nc2c1 | 8 | 70* | 0.3 | 0.2 | 11 | 77*
Cc1ccc(S(=O)(=O)NCc2nnc(SCC(=O)Nc3cccc(C)c3C)n2C)cc1 | 2 | 25 | 0.8 | 1.2 | 4 | -16
C=CCNc1cnn(CC(C)=O)c(=O)c1Br | 10 | -5 | 1 | 0.9 | 14 | 7
CCOc1ccc(S(=O)(=O)N2CCN(c3ccccc3)CC2)c2cccnc12 | 2 | 59* | 0.4 | 0.6 | 7 | 36
COc1ccc(-n2nnnc2SC(C)C(N)=O)cc1 (centres undefined) | -1 | 14 | 0.9 | 0.6 | 11 | 38
CCN(CC)CCCN(Cc1cc2cc3c(cc2[nH]c1=O)OCCO3)C(=O)Nc1ccccc1 | 1 | 14 | 0.9 | 1 | -1 | 0
Cc1sc2ncnc(SCC(=O)N3CCCC3=O)c2c1C | 0 | 63* | 0.4 | 0.4 | 2 | 59*
CC(=O)Nc1nnc(SCc2ccc(F)cc2)s1 | -2 | 18 | 0.8 | 0.5 | -1 | 47
CCC(CC)C(=O)Nc1cccc(C(=O)NCCc2ccc(S(N)(=O)=O)cc2)c1 | 5 | 90* | 0.1 | 0.2 | 18 | 78*
CCOC(=O)c1sc(=S)n(-c2ccc(F)c(F)c2)c1N | -2 | 4 | 1 | 0.8 | 7 | 18
CC(Sc1nnnn1-c1ccccc1)C(=O)Nc1ccc(Cl)cn1 (centres undefined) | 1 | 80* | 0.2 | 0.1 | -3 | 87*
CC(C)(C)NC(=O)CCN1CCOCC1 | -3 | -33 | 1.3 | 1.3 | -3 | -27
CCC(=O)c1cc(-c2nc3ccccc3n2C)n(C)c1 | -5 | 65* | 0.3 | 0.4 | -1 | 56*
COC(=O)CSc1nc(N2CCCCC2)c2c(c1C#N)CCCC2 | -5 | 90* | 0.1 | 0.3 | 38* | 68*
O=C(CCCSc1nnnn1-c1ccccc1)c1ccc(F)cc1 | 15 | -60 | 1.6 | 0.4 | 5 | 59*
O=C(CCCc1ccccc1)Nc1cccnc1 | -2 | 50* | 0.5 | 0.3 | 1 | 75*
Cc1ccc(Nc2nc(Cl)nc(N(C)C#N)n2)cc1 | 13 | 38 | 0.6 | 0.9 | 3 | 12
Cc1cc(C(F)(F)F)nn1CC(=O)NCc1ccccc1 | 5 | -37 | 1.4 | 0.5 | 0 | 52*
O=C(COC(=O)CSCC(=O)N1CCCCC1)NCc1ccc(F)cc1 | -2 | 4 | 1 | 0.5 | 4 | 51*
CC(Oc1ccccc1)C(=O)OCC(=O)NC(=O)NCc1ccco1 (centres undefined) | 0 | 52* | 0.5 | 0.9 | 7 | 10
Cc1nnc(OC(C)C)c2nn(-c3ccccc3F)c(C)c12 | -5 | 89* | 0.1 | 0.5 | 1 | 51*
